Screen size: about 2,400 compounds; about 950 (40%) were called active.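 The calls were made as follows: active = thallium flux ratio, averaged over three wells, more than 5 SD below the buffer control mean; inactive = the rest.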 These entries were drawn from the full list.
Assay: thallium flux inhibition in non-induced cells, primary screen, counter-screen for KCNK3 inhibitor project, cell-based, non-induced KCNK3 line, FluxOR thallium, triplicate (AID 651747);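 also: host cells are CHO cells without KCNK3 induction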;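 as to thallium flux ratio (lower = more inhibition): ratio is peak minus trough fluorescence over baseline then normalized to buffer controls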
Settings: non-induced KCNK3 parental cells, at 10 µM; stronger effect = lower value

| Structure (SMILES) | thallium flux ratio (lower = more inhibition) |
| --- | --- |
| CCCc1cc(C(=O)N2CCCC(CO)(CCCc3ccccc3)C2)n(C)n1 (stereo not given) | 0.152 (active) |
| Cc1cc(C)c(S(=O)(=O)c2ccccc2)c(OC(=O)c2c(F)cccc2Cl)n1 | inactive |
| CC(=O)c1ccccc1OCc1ccc(C(=O)c2ccccc2)cc1 | 0.103 (active) |
| COc1cccc(C(=O)NCCSc2ccc(Br)cc2)c1 | inactive |
| CCC(C)(C)n1nnnc1C(c1cccs1)N1CCN(c2nc3ccccc3s2)CC1 (stereo not given) | 0.156 (active) |
| CC[n+]1cc(C)ccc1/C=C/c1ccc(N(C)C)cc1 | 0.106 (active) |
| O=C1c2ccccc2C2=Nc3ccccc3SC(c3ccccc3F)C12 (stereo not given) | 0.125 (active) |
| Cc1nc(N2CCOCC2)c2c(C)c(C(=O)Nc3ccc(C(F)(F)F)cc3)sc2n1 | 0.152 (active) |
| COc1cccc(CNc2nc(C(F)(F)F)nc3ccccc23)c1 | 0.111 (active) |
| CS/C(=C\C(=O)c1ccco1)Nc1ccccc1Cl | 0.154 (active) |
| Cc1cccc2cc(CN(Cc3nnnn3Cc3ccccc3)C3CCCC3)c(=O)[nH]c12 | 0.139 (active) |
| S=C(Nc1cccc(Br)c1)N1CCn2cccc2C1c1cccnc1 (stereo not given) | inactive |
| O=C(CSc1nc(Nc2ccccc2)nc(N2CCOCC2)n1)Nc1cc(Cl)ccc1O | 0.137 (active) |
| O=C(N/N=C/c1sc(N2CCCCC2)nc1-c1cccs1)c1cccnc1 | 0.155 (active) |
| CCc1ccc2nc3sc(C(=O)Nc4nnc(CC)s4)c(N)c3cc2c1 | 0.108 (active) |
| C=CCSc1nnc(N2C(=O)C(O)=C(C(=O)c3ccco3)C2c2ccc(F)cc2)s1 (stereo not given) | 0.101 (active) |
| COc1ccccc1N1CCN(/N=C\C(Br)=C\c2ccccc2)CC1 | inactive |
| COC(=O)c1cc(NC2c3ccccc3C(=O)N2c2ccc(Cl)cn2)cc(C(=O)OC)c1 (stereo not given) | inactive |
| N/C(Cc1ccc([N+](=O)[O-])cc1)=N\OC(=O)COc1ccc2ccccc2c1 | inactive |
| CCc1cc(C(c2ccccc2OC)N2CCOCC2)c(NC(=O)c2ccccc2)s1 (stereo not given) | inactive |
| CC(C)c1ccccc1OCC(O)CN(CC(O)COc1cccc2ccccc12)C(C)C (stereo not given) | inactive |
| COc1ccc(Nc2ncnc3sc(-c4ccccc4)cc23)c(OC)c1 | 0.124 (active) |
| O=C(NCCc1c[nH]c2ccccc12)c1cccc(Br)c1 | 0.159 (active) |

| Structure (SMILES) | thallium flux ratio (lower = more inhibition) |
| --- | --- |
| Cc1cccc2c1-c1sc(C(=O)NCCCN3CCc4ccccc4C3)cc1CO2 | inactive |
| C=CCN(N=Nc1cccc([N+](=O)[O-])c1)c1cccc([N+](=O)[O-])c1 | inactive |
| CCCCCCCCCCCCN1C(=O)CSC1c1cccnc1 (stereo not given) | 0.148 (active) |
| COc1ccc(CN(C)C(=O)c2cc(-c3ccc(C)cc3C)nc3ccccc23)c(OC)c1OC | 0.111 (active) |
| Cc1ccc(NC(=O)c2cc([N+](=O)[O-])ccc2Cl)c(O)c1 | inactive |
| O=C(Nn1c(SCc2ccc([N+](=O)[O-])cc2)nc2ccccc2c1=O)c1ccc(F)cc1 | 0.136 (active) |
| CCn1ncc(Br)c1C(=O)Nc1cc(C)ccc1F | inactive |
| Cc1cccc(N(Cc2ccccc2)C(=O)c2ccccc2F)c1 | inactive |
| CCc1nc(SCC(=O)NNC(=O)c2ccc(C)cc2)c2ccccc2n1 | inactive |
| COc1ccc2c(c1)C(c1cccs1)=NNC(c1cccnc1)=N2 | inactive |
| COc1ccc(C2Nc3ccccc3C(=O)N2Cc2ccccc2)cc1Cn1nnc2ccccc21 (stereo not given) | 0.144 (active) |
| Cc1ccc(S(=O)(=O)NCc2cn3ccsc3n2)c(C)c1 | inactive |
| CC(NCc1cccs1)C(=O)Nc1cc(Cl)cc(Cl)c1 (stereo not given) | inactive |
| Cc1cccc(-c2nc3ccc(C(=O)NCCN4CCN(C)CC4)cc3nc2-c2cccc(C)c2)c1 | 0.106 (active) |
| Cc1ccc(NC(=O)COC(=O)CNC(=O)c2ccc(Cl)cc2Cl)cc1S(=O)(=O)N1CCOCC1 | inactive |
| N#Cc1cccc(NC(=O)COC(=O)c2ccccc2C(=O)c2ccc(Cl)c([N+](=O)[O-])c2)c1 | 0.153 (active) |
| CC(Oc1cccc(NC(=O)c2cccs2)c1)C(=O)c1ccccc1 (stereo not given) | inactive |
| CCCCCCCCCCOC(=O)Cn1c(COc2cccc(OC)c2)[n+](C)c2ccccc21 | inactive |
| CN1CCc2ccccc2C1Cc1ccccc1NC(=O)c1sc2ccccc2c1Cl (stereo not given) | 0.143 (active) |
| FC(F)(F)c1cccc(-c2cc3ccccc3nc2N2CCCC2)c1 | 0.127 (active) |
| C=CCN(C(=O)c1cc(C)cc(C)c1)C1(C(=O)Nc2ccccc2)CCN(C(C)C)CC1 | inactive |
| O=C(CC1NCCc2ccccc21)Nc1cccc(Cl)c1 (stereo not given) | inactive |
| O=C(Nc1ccccc1)O/N=C1\CCCCC1c1ccc([N+](=O)[O-])cc1[N+](=O)[O-] (stereo not given) | inactive |

| Structure (SMILES) | thallium flux ratio (lower = more inhibition) |
| --- | --- |
| FC(F)(F)c1cc(-c2ccco2)nc(NCc2ccc(Cl)cc2)n1 | 0.148 (active) |
| Clc1cccc(-c2nc(NCC3CCCO3)c3ccccc3n2)c1 (stereo not given) | 0.129 (active) |
| CC(=O)Nc1cccc(OCC(=O)/C=C2\N(C)c3ccccc3C2(C)C)c1 | inactive |
| COc1cccc(COc2ccc(N(C)S(=O)(=O)c3ccccc3)cc2)c1 | 0.109 (active) |
| N#Cc1nc(Cc2cccc3ccccc23)oc1NCc1ccc2c(c1)OCO2 | 0.152 (active) |
| CSc1nccc(NC(=O)c2ccc(C(C)(C)C)cc2)n1 | inactive |
| C=CCSc1nsc(NC(=O)Nc2cccc(C(C)=O)c2)n1 | inactive |
| COc1ccccc1C(c1nnnn1C(C)(C)C)N1CCN(Cc2ccccc2)CC1 (stereo not given) | inactive |
| Cc1nonc1C1CCCN1C(=O)c1cc(COc2cccc(C(F)(F)F)c2)on1 (stereo not given) | inactive |
| COc1cc(/C=C(\C#N)c2nc3ccccc3[nH]2)ccc1O | 0.0933 (active) |
| COc1ccc([N+](=O)[O-])cc1-c1nc2ccccc2nc1-c1ccccc1 | 0.129 (active) |
| CCN(CC)CCN(C(=O)c1cc(Cl)sc1Cl)c1nc2cc3c(cc2s1)OCO3 | 0.143 (active) |
| O=C(c1cc(-c2ccc(O)cc2)on1)N1CCCc2ccccc21 | inactive |
| Cc1cccc(NC(=O)c2sc3nc4c(c(-c5ccco5)c3c2N)CCC4)c1 | inactive |
| COc1ccc(CC(=O)Nc2nc(-c3ccc(F)c(F)c3)cs2)cc1OC | 0.102 (active) |
| CC(C)c1cc(C(=O)N/N=C/c2ccoc2)c(O)c(C(C)C)c1 | 0.147 (active) |
| COC(=O)C1=C(C)N(C(C)c2ccccc2)C(=O)/C1=C\c1ccco1 (stereo not given) | 0.158 (active) |
| Cc1cc(C)c(C#N)c(SCc2ccc3c(c2)OCO3)n1 | 0.115 (active) |
| CCCC(=O)Nc1ccc(Cl)c(NC(=O)c2ccc(Br)o2)c1 | inactive |
| Cc1c(C(=O)N2CCCc3ccccc32)sc2nc(-c3ccccc3)cn12 | inactive |
| CSCc1cc(N(C)C)nc(SCc2ccc(Cl)cc2Cl)n1 | 0.15 (active) |
| C=CCc1cc(S(=O)(=O)c2ccc(O)c(CC=C)c2)ccc1O | 0.155 (active) |
| O=C(Nc1cccc(Cl)c1)Nc1ccccc1NS(=O)(=O)c1cccs1 | 0.131 (active) |

| Structure (SMILES) | thallium flux ratio (lower = more inhibition) |
| --- | --- |
| O=C(Oc1ccc(Br)cc1C(=S)N1CCOCC1)c1cccc([N+](=O)[O-])c1 | inactive |
| COc1ccc(CCNC(=O)c2ccccc2OCc2ccccc2)cc1 | 0.153 (active) |
| Cc1cccc(C(=O)Nc2ccccc2N2CCN(c3ccc(F)cc3)CC2)c1 | 0.151 (active) |
| O=C(Cn1cc(C(=O)c2cccs2)c2ccccc21)NCc1cccs1 | inactive |
| Cc1nc(N2CCN(c3ccccn3)CC2)c2c(C)c(C(=O)Nc3ccc(F)cc3)sc2n1 | inactive |
| FC(F)(F)c1cccc(NC(=S)Nc2cccc(Cl)c2)c1 | 0.128 (active) |
| COc1ccccc1NC(=O)CSc1nc2sc(C)c(C)c2c(=O)n1Cc1ccco1 | inactive |
| [O-][n+]1ccc(OCc2ccccc2)cc1 | inactive |
| Cc1cccc(C)c1N1CCN(S(=O)(=O)N2CCCCC2)CC1 | 0.156 (active) |
| COC(=O)c1ccc(COC(=O)C2CCN(S(=O)(=O)c3c(Cl)cccc3Cl)CC2)o1 | inactive |
| COc1ccc(S(=O)(=O)NCCCCOc2ccc(Cl)cc2)cc1 | 0.135 (active) |
| COc1cccc(CN(C)CC(O)COC(c2ccccc2)c2ccccc2C)c1 (stereo not given) | 0.146 (active) |
| CC(=O)N(C1=C(Cl)C(=O)c2ccccc2C1=O)c1ccc(C(=O)O)cc1 | 0.11 (active) |
| CCCOc1ccc2c3c(c(=O)oc2c1OCCC)CCC3 | 0.158 (active) |
| Oc1ccc(/C=N/Nc2nc(-c3ccccc3F)nc3ccccc23)c(O)c1 | 0.143 (active) |
| CCCCC(=O)Nc1ccccc1N1CCN(c2ccc(F)cc2)CC1 | inactive |
| COc1cccc(/C=N/Nc2cc(C)nc(-c3ccccc3O)n2)c1O | 0.109 (active) |
| CC(Sc1nc2ccccc2c(=O)n1Cc1ccco1)C(=O)c1ccccc1 (stereo not given) | inactive |
| CC(C(=O)NCC1CCCCC1)N(C)Cc1cccc(Cl)c1 (stereo not given) | inactive |
| Cc1nc(N2CCN(c3ccccn3)CC2)c2c(C)c(C(=O)Nc3ccc(F)c(Cl)c3)sc2n1 | inactive |
| COc1cc(Cl)c(S(=O)(=O)N2CCN(Cc3ccc4c(c3)OCO4)CC2)cc1Cl | inactive |
| COc1cc(C(=O)Nc2oc(-c3ccccc3)c(-c3ccccc3)c2C#N)cc(OC)c1OC | inactive |
| CSc1nnc2c(n1)OC(c1ccsc1)N(C(C)=O)c1ccccc1-2 (stereo not given) | inactive |

| Structure (SMILES) | thallium flux ratio (lower = more inhibition) |
| --- | --- |
| CCOc1ccc(C2c3[nH]c4ccccc4c3CCN2Cc2cccn2-c2ncccn2)cc1 (stereo not given) | inactive |
| c1ccc(C(c2ccccc2)N2CCN(Cc3nnnn3C3CCCCC3)CC2)cc1 | 0.129 (active) |
| O=C(CNCCC1=CCCCC1)Nc1ccccc1N1CCCCCC1 | inactive |
| COc1ccc(C(C)=O)cc1COc1ccc(Cl)c(C)c1 | 0.158 (active) |
| Cc1cc(OCCCCOc2ccc(C#N)cc2)ccc1[N+](=O)[O-] | inactive |
| O=C(NCCc1ccccc1)c1ccc2c(c1)N(Cc1ccccc1)CCS2 | 0.16 (active) |
| CN(CCC(=O)Nc1cc(S(=O)(=O)N(C)C)ccc1Cl)CC(=O)Nc1ccc(F)cc1 | 0.159 (active) |
| c1ccc2c(NC3C4CC5CC(C4)CC3C5)nc(N3CCOCC3)nc2c1 (stereo not given) | 0.151 (active) |
| O=C(Nc1cccc(S(=O)(=O)Nc2ccc(Cl)cc2)c1)c1ccc2c(c1)OCCO2 | 0.136 (active) |
| Cc1cc(NC(=O)Nc2ccc(Cl)cc2)n(-c2ccccc2)n1 | inactive |
| CC(=O)N1CCCc2cc(S(=O)(=O)N3CCCC(C(=O)N4CCN(c5cccc(Cl)c5)CC4)C3)ccc21 (stereo not given) | inactive |
| CSc1cccc(NC(=S)N(C(C)C)C(C)c2ccccn2)c1 (stereo not given) | inactive |
| O=C(N/N=C/c1cccc(OCc2ccccc2)c1)c1ccc(Br)o1 | inactive |
| COc1ccc(Cl)cc1NC(=O)C(C)N1CCc2ccccc21 (stereo not given) | inactive |
| O=C(Nc1ccccc1N1CCCC1)c1ccc2ccccc2c1 | 0.131 (active) |
| N#Cc1ccc(S(=O)(=O)NCC(=O)OCC(=O)NCCc2ccccc2)cc1 | inactive |
| CC(C)CCNC(=O)C(C)N(C(=O)Cn1nnc(-c2ccc(F)cc2)n1)C1CCCC1 (stereo not given) | inactive |
| COc1ccc(-c2nc(CCNC(=O)c3ccc(Br)o3)cs2)cc1 | inactive |
| Cc1nc2ccccc2cc1OCc1ccc(F)cc1 | inactive |
| COc1cccc(NC(=S)N(CCc2c(C)[nH]c3ccccc23)Cc2ccco2)c1 | 0.153 (active) |
| Cc1ccc(NC(=S)N2CCCC(c3ccccc3)=N2)cc1 | inactive |
| CCOc1ccccc1Oc1cn[nH]c1-c1ccc(OC)cc1O | inactive |
| COCCNc1cc(-c2ccccc2)nc2cc(-c3cccc(F)c3)nn12 | 0.13 (active) |

Source: PubChem BioAssay AID651747 (Johns Hopkins Ion Channel Center, 2012)
